Assay results published in PubChem BioAssay AID1159580 (chemical genetic matrix, 2015).
Screen size: about 5,500 compounds; about 2,000 (36%) were called active. Not shown: some 18% with an inconclusive outcome. Rule as the data show it: active = normalized growth mostly below about 0.91 (no sharp cut-off); inconclusive = no clear call, values can overlap the other calls; inactive = mostly above about 0.92. The list shows a part of the results.

Test: chemical genetic growth profiling, strain panel (AID 1159580);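 also: tested at 20 µM; growth read once vehicle control cultures reached saturation at 30 °C; 1 = growth at the plate median or of vehicle wells; lower values mean less growth of the strain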
Conditions: S. cerevisiae deletion strains, growth OD

Measured: normalized growth

COc1cc(/C=C/C(=O)N2CCC=CC2=O)cc(OC)c1OC
inactive: locus YAL021C, strain ccr4, stronger effect = lower value 0.948 | locus YAL026C, strain drs2, stronger effect = lower value 1 | locus YAL030W, strain snc1, stronger effect = lower value 1 | locus YBL061C, strain skt5, stronger effect = lower value 0.993 | locus YBR009C, strain hhf1, stronger effect = lower value 1.06 | locus YBR023C, strain chs3, stronger effect = lower value 0.994 | locus YBR171W, strain sec66, stronger effect = lower value 0.995 | locus YBR231C, strain swc5, stronger effect = lower value 1.01 | locus YBR279W, strain paf1, stronger effect = lower value 0.968 | locus YCL011C, strain gbp2, stronger effect = lower value 1 | locus YCL016C, strain dcc1, stronger effect = lower value 1.01 | locus YCL061C, strain MRC1, stronger effect = lower value 1.01 | locus YCL069W, strain vba3, stronger effect = lower value 0.998 | locus YCR088W, strain abp1, stronger effect = lower value 0.996 | locus YDL005C, strain med2, stronger effect = lower value 1 | locus YDL040C, strain nat1, stronger effect = lower value 0.996 | locus YDR001C, strain nth1, stronger effect = lower value 0.992 | locus YDR069C, strain doa4, stronger effect = lower value 0.996 | locus YDR137W, strain rgp1, stronger effect = lower value 0.856 | locus YDR159W, strain sac3, stronger effect = lower value 1.08 | locus YDR195W, strain ref2 1.06 | locus YDR297W, strain sur2, stronger effect = lower value 0.997 | locus YDR334W, strain swr1, stronger effect = lower value 1.01 | locus YDR335W, strain msn5, stronger effect = lower value 1 | locus YDR392W, strain spt3, stronger effect = lower value 0.886 | locus YEL003W, strain gim4, stronger effect = lower value 1 | locus YEL037C, strain rad23, stronger effect = lower value 0.998 | locus YEL061C, strain CIN8 (second series), stronger effect = lower value 0.996 | locus YER015W, strain faa2, stronger effect = lower value 1.01 | locus YER016W, strain bim1, stronger effect = lower value 1.02 | locus YER111C, strain swi4, stronger effect = lower value 1.01 | locus YER155C, strain BEM2 (second series), stronger effect = lower value 1.06 | locus YFR010W, strain ubp6, stronger effect = lower value 0.99 | locus YGL167C, strain pmr1, stronger effect = lower value 1 | locus YGL173C, strain kem1, stronger effect = lower value 0.995 | locus YGL227W, strain vid30, stronger effect = lower value 1.01 | locus YGL240W, strain doc1, stronger effect = lower value 1.08 | locus YGL253W, strain hxk2, stronger effect = lower value 0.984 | locus YHR013C, strain ard1, stronger effect = lower value 0.938 | locus YHR027C, strain rpn1, stronger effect = lower value 0.995 | locus YHR030C, strain SLT2, stronger effect = lower value 0.935 | locus YHR079C, strain IRE1, stronger effect = lower value 0.953 | locus YHR142W, strain chs7, stronger effect = lower value 0.944 | locus YJL092W, strain hpr5, stronger effect = lower value 0.994 | locus YJL095W, strain BCK1 (second series), stronger effect = lower value 1.01 | locus YJL095W, strain BCK1, stronger effect = lower value 0.97 | locus YJL115W, strain asf1, stronger effect = lower value 1.03 | locus YJL129C, strain trk1, stronger effect = lower value 0.994 | locus YJL154C, strain vps35, stronger effect = lower value 0.998 | locus YJL164C, strain tpk1, stronger effect = lower value 0.979 | locus YJL166W, strain qcr8, stronger effect = lower value 1 | locus YJL187C, strain SWE1, stronger effect = lower value 0.996 | locus YJR066W, strain TOR1, stronger effect = lower value 0.883 | locus YKL160W, strain elf1, stronger effect = lower value 0.918 | locus YKR026C, strain gcn3, stronger effect = lower value 0.986 | locus YKR091W, strain srl3, stronger effect = lower value 1 | locus YLL001W, strain dnm1, stronger effect = lower value 1.01 | locus YLL026W, stronger effect = lower value 1.01 | locus YLL041C, strain sdh2, stronger effect = lower value 0.992 | locus YLR027C, strain aat2, stronger effect = lower value 0.988 | locus YLR113W, strain HOG1, stronger effect = lower value 0.941 | locus YLR221C, strain rsa3, stronger effect = lower value 0.97 | locus YLR258W, strain gsy2, stronger effect = lower value 1.03 | locus YLR262C, strain YPT6 (second series), stronger effect = lower value 0.886 | locus YLR320W, strain mms22, stronger effect = lower value 1.01 | locus YLR342W, strain FKS1, stronger effect = lower value 0.998 | locus YLR357W, strain rsc2, stronger effect = lower value 1.13 | locus YLR370C, strain arc18, stronger effect = lower value 0.986 | locus YLR384C, strain iki3, stronger effect = lower value 1 | locus YML120C, strain ndi1, stronger effect = lower value 0.972 | locus YMR058W, strain fet3, stronger effect = lower value 0.993 | locus YMR125W, strain sto1, stronger effect = lower value 1.07 | locus YMR129W, stronger effect = lower value 1.01 | locus YMR205C, strain PFK2, stronger effect = lower value 1.06 | locus YMR231W, strain pep5, stronger effect = lower value 0.998 | locus YNL071W, strain lat1, stronger effect = lower value 0.975 | locus YNL183C, strain NPR1, stronger effect = lower value 0.93 | locus YNL209W, strain ssb2, stronger effect = lower value 0.997 | locus YNL248C, strain rpa49, stronger effect = lower value 0.972 | locus YNL322C, strain KRE1 (second series), stronger effect = lower value 1.02 | locus YNR049C, strain mso1, stronger effect = lower value 0.999 | locus YOR001W, strain rrp6, stronger effect = lower value 0.945 | locus YOR070C, strain gyp1, stronger effect = lower value 1.02 | locus YOR080W, strain dia2, stronger effect = lower value 1.01 | locus YOR083W, strain WHI5, stronger effect = lower value 0.951 | locus YOR106W, strain vam3, stronger effect = lower value 0.964 | locus YOR231W, strain MKK1, stronger effect = lower value 0.954 | locus YOR265W, strain rbl2, stronger effect = lower value 0.996 | locus YOR270C, strain vph1, stronger effect = lower value 0.976 | locus YOR290C, strain snf2, stronger effect = lower value 0.969 | locus YPL051W, strain arl3, stronger effect = lower value 0.966 | locus YPL078C, strain atp4, stronger effect = lower value 0.939 | locus YPL106C, strain sse1, stronger effect = lower value 1.01 | locus YPL240C, strain hsp82, stronger effect = lower value 1.01 | locus YPL256C, strain CLN2, stronger effect = lower value 0.964
